The target of test [1] is Lysosomal acid glucosylceramidase (Homo sapiens) (UniProt P04062). As to the kind of experiment: Glucocerebrosidase-p2 (AID 348; in the data active means potency below about 10 µM; further: potency means the concentration at half of the fitted maximal effect). Conditions: purified GBA, blue fluorogenic substrate, 40 min. The gist of the method:
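Compounds titrated from 0.6 nM upwards against 0.2 nM enzyme in pH 5.9 citric acid/KH2PO4, taurocholate, tween-20; blue fluorogenic substrate 80 uM, 40 min room temperature, stopped and read Ex 365/Em 440 for AC50.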

A short description of test [2]: AP1 Signaling Pathway (AID 357; active means well fitted curve in either direction with a large enough effect, not every such curve was filed as active;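 further: ME-180 reporter cells stimulated with EGF at its EC50 level; on the % scale 0 is the no-effect control and ±100 the full control effect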). The note with it: ME-180 AP-1-bla reporter, EGF-induced, beta-lactamase ratio, 5 h; at 7.69 µM (top of the series) unless noted. The method, boiled down:
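Titration-series screen for positive or negative modulators of EC50 EGF-induced signaling in ME-180 cells carrying an AP-1-driven beta-lactamase reporter. After 5 hours at 37 degrees Celsius, CCF4 460nm/530nm emission ratio gave %Activity; AC50 values derived.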

Test [3] has as its target Cytochrome P450 1A2 (Homo sapiens) (UniProt P05177). Nature of the test: p450-cyp1a2 (AID 410; calls by dose curve; further: potency means the concentration at half of the fitted maximal effect). The note with it: recombinant CYP1A2, luciferin-ME demethylation, luminescence; series mostly up to 57 µM. The gist of the method:
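Inhibition was calculated relative to 57 uM furafylline (full inhibition). The reaction used human CYP1A2 at 20nM with Luciferin-ME at its Km, 100uM, driven by an NADPH-regenerating system for 60 min at room temperature.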

The nature of test [4]: NFAT Signaling Pathway (AID 444; active means well fitted curve in either direction with a large enough effect, not every such curve was filed as active;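 further: carbachol stimulus at about its EC50 of 1 µM final; on the % scale 0 is the no-effect control and ±100 the full control effect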). Conditions: Jurkat NFAT-bla M1, carbachol, beta-lactamase ratio, 5 h; at 7.69 µM (top of the series) unless noted. The gist of the method: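 Read-out: CCF4 FRET ratio (460 nm/530 nm) after 1 h RT dye loading, used for %activity and AC50 from titration series. Cells: Jurkat NFAT-β-lactamase/M1 line, treated with compound plus 1 uM carbachol for 5 h, 37 °C.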

Test [5] is described as follows: Stat Signaling Pathway (AID 446; active means well fitted curve in either direction with a large enough effect, not every such curve was filed as active;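 further: ME-180 cervical cancer cells given 40 pM IL-6 alongside compound; SIE-controlled beta-lactamase reporter measured as 460/530 nm FRET emission ratio; on the % scale 0 is the no-effect control and ±100 the full control effect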). The note with it: ME-180 SIE beta-lactamase reporter, IL-6 stimulated, 5 h; at 7.69 µM (top of the series) unless noted. The gist of the method: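 ME-180 SIE-bla cells; overnight plating; cpd + IL-6 40 pM, 5 h, 37 C; LiveBLAzer 2.5 h RT; 460/530 nm emission ratio. Normalized to 300 pM IL-6 and 125 nM JAK inhibitor controls.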
Test [6] deals with Glucocorticoid receptor (Homo sapiens) (UniProt P04150). Nature of the test: GR-GFP Redistribution (AID 450;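 active means compounds whose dose series gives a full or clear partial fitted curve of increased nuclear translocation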; further: potency means the concentration at half of the fitted maximal effect). The note with it: U2OS GR-GFP nuclear translocation, laser cytometry, 2 h.
The target is the same in test [7]. As to the kind of experiment: GR-EFC Redistribution (AID 451; calls by dose curve; further: potency means the concentration at half of the fitted maximal effect). The note with it: CHO-K1 GR-EFC translocation, beta-gal luminescence, 2 h. The method, boiled down: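 Translocation of GR-ED fusion to nuclear EA restores b-gal, read by luminescence after 1 h room-temperature detection. Engineered CHO-K1 biosensor cells, 1,000/well, exposed 2 h at 37 C to titrations up to 46 uM final.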

The target of test [8] is Mitogen-activated protein kinase 10 (Mus musculus) (UniProt Q61831). Nature of the test: JNK3 AlphaScreen Assay (AID 530; active means well fitted curve in either direction with a large enough effect, not every such curve was filed as active;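 further: kinase came from lysate of stimulated human HepG2 cells; signal reports phosphorylation of biotinylated GST-cJun 1-79 at Ser73 with 10 µM ATP; on the % scale 0 is the no-effect control and ±100 the full control effect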). The note with it: JNK3 lysate, c-Jun phosphorylation; series mostly up to 57.1 µM. The method, boiled down: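 Room-temperature AlphaScreen kinase assay; pre-activated HepG2 lysate as JNK3 source, biotin-GST-cJun(1-79) substrate, 10 uM ATP, compound 15 min preincubation.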
A general note: Bead proximity is the source of the signal in Alpha formats.

Test [9] concerns the target Cytochrome P450 2C9 (Homo sapiens) (UniProt P11712). As to the kind of experiment: qHTS Assay for Inhibitors and Substrates of Cytochrome P450 2C9 (AID 883). Further: on the % scale 0 is the no-effect control and ±100 the full control effect; nearly all actives have a fitted effect of over 60% in size. Conditions: recombinant CYP2C9, luciferin-H luminescence, 60 min; series mostly up to 57.1 µM. The method, boiled down: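 Inhibition of CYP2C9 is scored as loss of luminescence, with 57uM sulphaphenazole defining 100% inhibition. Substrate Luciferin-H is used at 100uM, equal to its KM; enzyme at 10nM in 25mM KPO4, 60 min at 37C with NADPH regeneration.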
Background: Quantitative high-throughput screening tests each substance at several concentrations.

Test [10] in a line: qHTS Assay for Lipid Storage Modulators (AID 1519; calls by dose curve). Conditions: Drosophila S3 cells, BODIPY lipid droplet/cell ratio, laser cytometry, cells loaded with oleic acid; for activity change, negative = inhibition: at 57.5 µM (top of the series). The method, boiled down: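 Cells seeded at 5,000 per well were treated with compounds over a concentration series and loaded with oleic acid (400 uM, as added). Lipid droplet fluorescence (488 nm excitation, 500-530 nm channel) was read by laser-scanning cytometry and normalized to 20 uM Triacsin C.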

Test [11] concerns the target Dual specificity protein kinase CLK4 (Homo sapiens) (UniProt Q9HAZ1). As to the kind of experiment: qHTS Assay for Inhibitors of CDC-like Kinase 4 (Kinase-Glo Assay) (AID 1770). Further: nearly all actives have a fitted effect of over 65% in size. Further: potency means the concentration at half of the fitted maximal effect. Conditions: recombinant Clk4, Kinase-Glo ATP depletion luminescence; series mostly up to 66.7 µM. The method, boiled down: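 25 nM Clk4 with 100 uM RS repeat peptide and 1 uM ATP (final) in Tris pH7.5, 10 mM MgCl2, 4.5 h at room temperature. Remaining ATP measured by Kinase-Glo luciferase luminescence.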

Test [12] shares this target. Nature of the test: qHTS Assay for Inhibitors of CDC-like Kinase 4 (ADP-Glo Assay) (AID 1771). Further: nearly all actives have a fitted effect of over 70% in size. Further: potency means the concentration at half of the fitted maximal effect. The note with it: recombinant CLK4, ADP-Glo luminescence; series mostly up to 80 µM. The method, boiled down:
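Kinase reaction: Clk4 at 25 nM, RS repeat peptide substrate at 100 uM, ATP at 1 uM, 1 hr, room temperature. Product ADP detected as luciferase signal via ADP-Glo.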

Test [13] shares this target. Nature of the test: qHTS Assay for Inhibitors of CDC-like Kinase 4 (ADP-FP Assay) (AID 1795). Further: nearly all actives have a fitted effect of over 60% in size. Further: potency means the concentration at half of the fitted maximal effect. Conditions: Transcreener ADP fluorescence polarization; series mostly up to 50 µM. The gist of the method: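 Recombinant Clk4 (6.25 nM) phosphorylated 100 uM RS repeat peptide with 1 uM ATP in 25 mM Tris pH 7.5, 10 mM MgCl2, 0.5 mM EGTA, 2.5 mM DTT, 0.01% Triton X-100 for 1 h. ADP was detected by Transcreener ADP2 competitive fluorescence polarization after 30 min at room temperature.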

Test [14] deals with Ubiquitin carboxyl-terminal hydrolase 1 (Homo sapiens) (UniProt O94782). Nature of the test: Inhibitors of USP1/UAF1: Pilot qHTS (AID 504865).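 Further: rhodamine fluorescence freed from ubiquitin-rhodamine substrate followed over time; top concentration of the series differs between compounds; on the % scale 0 is the no-effect control and ±100 the full control effect; nearly all actives have a fitted effect of over 35% in size.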 The note with it: purified USP1/UAF1, Ub-rhodamine cleavage fluorescence; series mostly up to 54.9 µM. The gist of the method: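 USP1/UAF1 complex at 1 nM preincubated 15 min at room temperature with compound, then Ub-Rho substrate added at 150 nM final. Fluorescence (480/540 nm) read kinetically in 50 mM HEPES pH 7.8, 0.5 mM EDTA, 1 mM TCEP, 0.1 mg/ml BSA, 0.01% Tween-20.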

The nature of test [15]: Primary qHTS for small molecule stabilizers of the endoplasmic reticulum resident proteome: Secreted ER Calcium Modulated Protein (SERCaMP) assay (AID 1508630). Further: on the % scale 0 is the no-effect control and ±100 the full control effect. Conditions: SH-SY5Y GLuc-SERCaMP (Gaussia luciferase released on ER calcium loss) secretion, thapsigargin, luminescence; series mostly up to 38.4 µM. The gist of the method:
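GLuc-SERCaMP-expressing SH-SY5Y cells, pretreated 16 h with compound, are challenged with thapsigargin to empty ER calcium stores; after 4 h, coelenterazine is added directly to the medium and luminescence is imaged.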

Test [16] deals with 3',5'-cyclic-AMP phosphodiesterase 4B (Homo sapiens) (UniProt Q07343). Nature of the test: qHTS Assay for Inhibitors of PDE-IV (AID 607; active means well fitted activation curve with a large enough effect in the main read-out, with a control signal flat, not every such curve was filed as active; further: % of control where 0% means no effect). Conditions: HEK293 ACTOne CNG channel cells, membrane potential fluorescence; series mostly up to 22.9 µM. The gist of the method: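 ACTOne HEK293 cells carry a modified cAMP-gated CNG channel and express endogenous PDE4; plated 1000 cells/well, compounds up to 22.9 uM final. Membrane-potential dye fluorescence (ex 535/em 590) was read; parental cells received 10 uM forskolin + 100 uM RO 20-1724.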

In test [17] the target is Cytochrome P450 2C19 (Homo sapiens) (UniProt P33261). Nature of the test: qHTS Assay for Inhibitors and Substrates of Cytochrome P450 2C19 (AID 899). Further: on the % scale 0 is the no-effect control and ±100 the full control effect; nearly all actives have a fitted effect of over 60% in size. Conditions: recombinant CYP2C19, luciferin-H EGE luminescence; series mostly up to 57.1 µM. The gist of the method: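 5nM enzyme + 10uM Luciferin-H EGE (=KM), 50mM KPO4; cpd pin-transferred, 10 min 37C; NADPH regen, 60 min 37C; stopped w/ luciferin detection reagent, 20 min; luminescence. Normalized to 57uM ketoconazole (AC100).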

Test [18] concerns the target Cytochrome P450 3A4 (Homo sapiens) (UniProt P08684). As to the kind of experiment: qHTS Assay for Activators of Cytochrome P450 3A4 (AID 885). Further: nearly all actives have a fitted effect of over 65% in size. Conditions: recombinant CYP3A4, Luciferin-PPXE luminescence, 60 min; series mostly up to 57.1 µM. The method, boiled down:
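20nM CYP3A4 + 25uM Luciferin-PPXE (=KM), 200mM KPO4; cpd 10 min RT; NADPH regen, 60 min RT; stop w/ detection buffer, 20 min; luminescence. Normalized to 57 uM ketoconazole.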

The mark [19] stands for this setting: measured here: cell count channel max response.
Where [20] appears, read: measured here: lipid channel max response.

This note sets out measurements from PubChem BioAssay (NCATS).

Records with an inconclusive call do not appear. Calls of active or inactive are those of the source. Unless noted, the call rests on the fitted dose curve; in most records, active means well fitted curve in the direction sought with a large enough effect; inconclusive means small, poorly fitted or top-dose-only effect, or another doubt; inactive means no such curve, though single readings can be large; an effect the other way counts as inactive or inconclusive.

Sequence of 3',5'-cyclic-AMP phosphodiesterase 4B (Homo sapiens) (Q07343 whole entry, looked up): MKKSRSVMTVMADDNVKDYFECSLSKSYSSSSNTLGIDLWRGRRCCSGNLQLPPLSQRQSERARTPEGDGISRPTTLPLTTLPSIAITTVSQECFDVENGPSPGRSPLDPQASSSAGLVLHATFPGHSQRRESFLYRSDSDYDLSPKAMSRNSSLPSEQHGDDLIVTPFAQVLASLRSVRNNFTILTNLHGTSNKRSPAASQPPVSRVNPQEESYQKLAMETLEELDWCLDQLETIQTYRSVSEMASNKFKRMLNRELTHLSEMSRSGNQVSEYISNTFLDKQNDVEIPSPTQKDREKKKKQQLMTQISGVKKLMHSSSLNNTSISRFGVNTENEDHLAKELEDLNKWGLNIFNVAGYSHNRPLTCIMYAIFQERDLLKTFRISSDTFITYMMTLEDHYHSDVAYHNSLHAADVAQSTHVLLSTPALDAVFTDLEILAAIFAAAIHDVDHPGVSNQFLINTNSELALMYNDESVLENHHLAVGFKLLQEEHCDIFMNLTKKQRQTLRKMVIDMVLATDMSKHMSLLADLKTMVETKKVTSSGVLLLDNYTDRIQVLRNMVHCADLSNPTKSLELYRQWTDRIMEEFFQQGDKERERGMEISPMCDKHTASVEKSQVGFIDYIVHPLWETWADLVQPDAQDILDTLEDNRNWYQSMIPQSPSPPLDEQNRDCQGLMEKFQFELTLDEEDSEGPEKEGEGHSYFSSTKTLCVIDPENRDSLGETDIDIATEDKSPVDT
Sequence of Ubiquitin carboxyl-terminal hydrolase 1 (Homo sapiens) (O94782 whole entry, looked up): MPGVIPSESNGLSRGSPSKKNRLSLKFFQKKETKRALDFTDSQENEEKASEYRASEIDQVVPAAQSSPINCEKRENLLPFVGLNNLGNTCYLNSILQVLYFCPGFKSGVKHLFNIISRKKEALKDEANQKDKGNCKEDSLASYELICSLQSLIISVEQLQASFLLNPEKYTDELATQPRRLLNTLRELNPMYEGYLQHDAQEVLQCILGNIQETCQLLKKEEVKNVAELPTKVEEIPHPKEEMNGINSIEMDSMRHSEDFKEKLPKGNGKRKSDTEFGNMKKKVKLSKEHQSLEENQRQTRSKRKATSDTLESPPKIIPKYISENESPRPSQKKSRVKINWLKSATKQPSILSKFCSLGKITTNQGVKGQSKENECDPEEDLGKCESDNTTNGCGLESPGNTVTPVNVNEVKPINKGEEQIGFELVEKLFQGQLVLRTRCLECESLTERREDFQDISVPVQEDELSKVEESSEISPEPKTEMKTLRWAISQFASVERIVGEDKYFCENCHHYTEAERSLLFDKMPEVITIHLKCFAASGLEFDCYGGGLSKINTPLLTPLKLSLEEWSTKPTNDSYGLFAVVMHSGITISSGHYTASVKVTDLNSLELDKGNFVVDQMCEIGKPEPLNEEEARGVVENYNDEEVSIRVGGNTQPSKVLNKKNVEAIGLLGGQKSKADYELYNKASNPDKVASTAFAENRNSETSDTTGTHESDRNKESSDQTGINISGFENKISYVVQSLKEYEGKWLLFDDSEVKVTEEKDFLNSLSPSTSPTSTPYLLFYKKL
Sequence of Lysosomal acid glucosylceramidase (Homo sapiens) (P04062 whole entry, looked up): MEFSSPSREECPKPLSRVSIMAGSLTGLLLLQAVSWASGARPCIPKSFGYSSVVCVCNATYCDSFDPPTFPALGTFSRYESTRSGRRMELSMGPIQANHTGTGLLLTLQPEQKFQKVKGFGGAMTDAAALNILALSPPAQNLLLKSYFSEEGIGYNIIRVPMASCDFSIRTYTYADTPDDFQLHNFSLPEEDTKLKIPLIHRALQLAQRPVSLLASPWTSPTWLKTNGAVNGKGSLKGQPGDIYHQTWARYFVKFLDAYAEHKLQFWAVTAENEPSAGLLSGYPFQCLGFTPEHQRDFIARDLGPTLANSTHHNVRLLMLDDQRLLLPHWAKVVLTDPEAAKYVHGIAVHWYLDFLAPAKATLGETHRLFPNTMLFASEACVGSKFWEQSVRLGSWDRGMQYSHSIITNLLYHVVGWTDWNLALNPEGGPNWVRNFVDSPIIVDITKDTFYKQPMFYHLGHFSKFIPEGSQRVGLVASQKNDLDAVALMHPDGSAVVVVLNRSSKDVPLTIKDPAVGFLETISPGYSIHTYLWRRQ
Sequence of Dual specificity protein kinase CLK4 (Homo sapiens) (Q9HAZ1 whole entry, looked up): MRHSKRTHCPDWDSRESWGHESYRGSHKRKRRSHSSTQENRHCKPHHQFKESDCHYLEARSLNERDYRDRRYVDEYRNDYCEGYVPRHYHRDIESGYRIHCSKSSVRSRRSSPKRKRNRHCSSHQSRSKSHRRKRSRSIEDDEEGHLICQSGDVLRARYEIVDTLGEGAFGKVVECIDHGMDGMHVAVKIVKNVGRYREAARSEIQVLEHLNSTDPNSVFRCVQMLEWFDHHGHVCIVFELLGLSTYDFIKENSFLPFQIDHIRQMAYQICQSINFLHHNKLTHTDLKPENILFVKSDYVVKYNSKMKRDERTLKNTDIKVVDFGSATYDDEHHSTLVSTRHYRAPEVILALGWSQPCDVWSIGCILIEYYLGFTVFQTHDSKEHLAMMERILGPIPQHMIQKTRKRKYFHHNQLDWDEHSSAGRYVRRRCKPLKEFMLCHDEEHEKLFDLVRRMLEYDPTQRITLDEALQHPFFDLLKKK
Sequence of Glucocorticoid receptor (Homo sapiens) (P04150 whole entry, looked up, the tested form may be a part): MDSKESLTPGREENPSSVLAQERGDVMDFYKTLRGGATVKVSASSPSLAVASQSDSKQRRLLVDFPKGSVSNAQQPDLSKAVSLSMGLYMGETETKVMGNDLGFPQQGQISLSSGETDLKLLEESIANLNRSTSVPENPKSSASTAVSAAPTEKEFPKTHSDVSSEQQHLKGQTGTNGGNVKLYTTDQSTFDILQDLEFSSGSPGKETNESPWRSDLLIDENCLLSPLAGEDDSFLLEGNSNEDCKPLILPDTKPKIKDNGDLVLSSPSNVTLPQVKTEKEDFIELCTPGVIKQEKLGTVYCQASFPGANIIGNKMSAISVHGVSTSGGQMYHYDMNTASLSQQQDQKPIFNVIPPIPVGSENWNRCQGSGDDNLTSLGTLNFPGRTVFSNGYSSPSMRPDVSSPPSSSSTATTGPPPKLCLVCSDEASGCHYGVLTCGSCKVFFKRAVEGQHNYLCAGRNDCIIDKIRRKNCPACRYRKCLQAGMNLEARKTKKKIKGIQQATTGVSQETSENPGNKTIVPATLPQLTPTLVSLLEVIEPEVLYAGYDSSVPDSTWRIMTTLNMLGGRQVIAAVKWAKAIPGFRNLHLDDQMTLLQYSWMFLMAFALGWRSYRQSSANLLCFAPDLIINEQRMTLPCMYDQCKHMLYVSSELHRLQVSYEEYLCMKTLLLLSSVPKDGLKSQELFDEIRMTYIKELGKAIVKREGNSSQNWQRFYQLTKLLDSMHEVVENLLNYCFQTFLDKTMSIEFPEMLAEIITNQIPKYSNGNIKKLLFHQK
Sequence of Cytochrome P450 1A2 (Homo sapiens) (P05177 whole entry, looked up): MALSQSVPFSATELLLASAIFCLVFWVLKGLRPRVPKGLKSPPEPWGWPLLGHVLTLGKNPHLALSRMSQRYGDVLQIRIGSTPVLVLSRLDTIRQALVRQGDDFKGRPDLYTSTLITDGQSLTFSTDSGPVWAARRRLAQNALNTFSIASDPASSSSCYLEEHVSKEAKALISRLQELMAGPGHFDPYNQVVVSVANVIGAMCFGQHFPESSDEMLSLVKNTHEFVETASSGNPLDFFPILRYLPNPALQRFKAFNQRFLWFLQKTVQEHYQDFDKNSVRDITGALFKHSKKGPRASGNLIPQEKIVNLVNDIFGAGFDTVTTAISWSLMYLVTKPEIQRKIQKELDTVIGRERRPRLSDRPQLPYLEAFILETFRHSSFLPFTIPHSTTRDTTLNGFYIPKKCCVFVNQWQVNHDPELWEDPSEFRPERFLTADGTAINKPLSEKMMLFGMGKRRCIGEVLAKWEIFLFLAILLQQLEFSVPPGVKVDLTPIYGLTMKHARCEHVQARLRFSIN
Sequence of Cytochrome P450 2C9 (Homo sapiens) (P11712 whole entry, looked up): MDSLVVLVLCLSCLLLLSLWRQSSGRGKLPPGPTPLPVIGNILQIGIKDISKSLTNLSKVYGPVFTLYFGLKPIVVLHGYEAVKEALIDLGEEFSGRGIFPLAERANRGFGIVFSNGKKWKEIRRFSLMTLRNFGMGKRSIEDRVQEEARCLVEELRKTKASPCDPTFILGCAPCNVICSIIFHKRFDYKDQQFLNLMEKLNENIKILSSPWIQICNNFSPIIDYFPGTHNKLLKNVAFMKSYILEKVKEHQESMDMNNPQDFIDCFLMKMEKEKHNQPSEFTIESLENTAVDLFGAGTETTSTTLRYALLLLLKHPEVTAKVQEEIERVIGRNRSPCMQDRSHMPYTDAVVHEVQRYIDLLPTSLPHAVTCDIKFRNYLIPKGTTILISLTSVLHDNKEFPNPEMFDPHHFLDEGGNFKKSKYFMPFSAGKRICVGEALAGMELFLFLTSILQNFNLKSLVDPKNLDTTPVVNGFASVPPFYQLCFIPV
Sequence of Cytochrome P450 2C19 (Homo sapiens) (P33261 whole entry, looked up): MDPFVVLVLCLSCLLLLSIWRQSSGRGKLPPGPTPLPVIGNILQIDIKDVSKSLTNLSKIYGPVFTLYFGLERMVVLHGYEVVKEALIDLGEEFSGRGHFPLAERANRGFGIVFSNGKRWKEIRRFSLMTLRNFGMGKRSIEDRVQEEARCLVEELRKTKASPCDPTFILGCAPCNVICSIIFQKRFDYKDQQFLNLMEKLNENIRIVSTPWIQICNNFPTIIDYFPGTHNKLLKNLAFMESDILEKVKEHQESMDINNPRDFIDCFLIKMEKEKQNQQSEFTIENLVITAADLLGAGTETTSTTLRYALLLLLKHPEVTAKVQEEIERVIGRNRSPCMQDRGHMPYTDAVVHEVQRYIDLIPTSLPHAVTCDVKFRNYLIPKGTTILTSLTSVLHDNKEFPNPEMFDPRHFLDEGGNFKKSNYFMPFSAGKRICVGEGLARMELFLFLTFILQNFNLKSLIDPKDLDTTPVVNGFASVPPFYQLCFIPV

With `Cc1noc(C)c1-c1cc(N2CCN(C)CC2)ncn1`, the Potency in test [1] was > 11.4 µM (inactive); in test [3], 10 µM (active); in test [6] it was > 46 µM (inactive); in [7], > 46 µM (inactive). Further, the activity change, negative = inhibition was 4.49% (inactive) in test [2], -0.822% (inactive) in [4], 31% [at 2.29 µM] (inactive) in [9] and 3.89% (inactive) in [10]. Besides, the activity, negative = inhibition in test [5] was 7.9% (inactive). Moreover, the molecule was called inactive in test [8]. For the same molecule, the values for the max response in [10] (setting [19]) and in [10] (setting [20]) were 22.8% and 26.7%, respectively. In addition, the Potency entry in [11], in test [12], in test [13], in test [14] and in test [15] was “inactive” each time.

With `Cc1noc(C)c1-c1cc(NC2CCNCC2)ncn1`, the Potency was > 11.4 µM (inactive) in test [1], 0.126 µM (active) in test [3], > 46 µM (inactive) in [6] and > 46 µM (inactive) in [7]. The activity change, negative = inhibition in test [2] was 8.23% (inactive); in [4], 8.17% (inactive); in [9], 23.1% [at 2.29 µM] (inactive); in test [10] it was 3.45% (inactive). In test [5], the activity, negative = inhibition was 5.01% (inactive). Further, the call in test [8] was inactive. Also, the Potency entry in [16], in test [17], in test [11], in [12], in [13] and in [14] was “inactive” each time. Further, in test [15], the Potency entry was “inactive”. Moreover, the max response is -17.1% in test [10] (setting [19]) and -14.9% in [10] (setting [20]).

With `Cc1nc2cnc(N(C)C)nc2n(CCC#N)c1=O`, the Potency in [1] was > 11.4 µM (inactive); in test [3], 10 µM (active); in [6], > 9.22 µM (inactive); in test [7] it was > 46 µM (inactive). Besides, the activity change, negative = inhibition in test [2] was -8.9% (inactive); in test [4] it was -13.7% (inactive); in test [10] it was 2.74% (inactive). The activity, negative = inhibition in test [5] was -1.16% (inactive). For the same molecule, in [8], the result was inactive. The Potency entry in test [16], in test [11], in test [12], in test [13] and in test [15] was “inactive” throughout. Further, the figures for the max response in [10] (setting [19]) and in test [10] (setting [20]) were 4.56% and 5.95%, respectively.

On to `COc1ncc2nc(-c3ccccc3)c(=O)n(C)c2n1`, for which the Potency in test [1] is > 11.4 µM (inactive); in test [3], 1.58 µM (active); in test [6] it was > 9.22 µM (inactive); in [7], > 46 µM (inactive). Further, the values for the activity change, negative = inhibition in test [2], in test [4] and in test [10] were -19.1% (inactive), 11.3% (inactive) and 6.24% (inactive), respectively. In test [5], the activity, negative = inhibition was -14.9% (inactive). In test [8], the molecule was called inactive. The Potency entry in test [16], in test [11], in test [12], in test [13], in test [14] and in test [15] was “inactive” throughout. Also, the max response in test [10] (setting [19]) was 20%; in test [10] (setting [20]) it was 24.3%.

Consider `CC(=O)NCCNc1ncnc2ccc(-c3cccc(NS(C)(=O)=O)c3)cc12`, for which the Potency in [1] is > 11.4 µM (inactive); in test [3] it was 15.8 µM (active); in [6], > 46 µM (inactive); in test [7] it was > 46 µM (inactive); in test [11], 12.6 µM (active); in [12] it was 12.6 µM (active). Moreover, the Potency in [13] is 8.91 µM (active). The results for the activity change, negative = inhibition in test [2], in [4] and in test [10] were 3.51% (inactive), 7.81% (inactive) and 1.93% (inactive), respectively. In test [5], the activity, negative = inhibition was 6.44% (inactive). In addition, the molecule was called inactive in test [8]. Further, the Potency entry in test [16], in [18], in test [14] and in test [15] was “inactive” in each case. The max response worked out at 24.3% in test [10] (setting [19]) and 24.6% in test [10] (setting [20]).
